Reference: PubChem BioAssay (NCATS)
Inconclusive results are not listed. Activity calls are given as the source filed them. Calls come from the whole dose curve; as a rule, active = well fitted inhibition curve with a large enough effect; inconclusive = small, poorly fitted or top-dose-only effect; inactive = no such curve, though single readings can be large or run the other way. Where a SMILES comes first, the peptide text is derived from it. Bridges are numbered along the chain shown (N, C = ends). [ ]: non-standard residue; d: D form. The star is where a group is joined. X1 = CCC(C)C(N)C1=NC(C(=O)*)CS1; dOrn = NCCC[C@@H](N)C(=O)O

Assay: qHTS to identify inhibitors of the type 1 interferon - major histocompatibility complex class I in skeletal muscle: primary screen against the NCATS Mechanism Interrogation Plate v5.0 (MIPE) Libary (AID 1347411); note: nearly all actives have a fitted effect of over 65% in size;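 for activity change, negative = inhibition: plate controls were vehicle for no effect and reference inhibitor for full effect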
Conditions: iHSKM cells + IFN-b, HiBiT-tagged MHC-I luminescence, 24 h; series mostly up to 45.8 µM; activity change, negative = inhibition: at the top concentration
How it was run: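 Seed engineered human myoblasts (HLA-B HiBit) in medium without dexamethasone containing 4 ng/ml IFN-beta; after 1 hr add compound titrations (top 46 uM final). Incubate 24 hrs at 37 C, lyse 10 min with HiBiT reagent, read luminescence.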
Potency is the fitted concentration of half-maximal effect.

Structure (SMILES)	activity change, negative = inhibition	Potency
C[C@H]1[C@H](C)CC[C@]2(C(=O)O)CC[C@]3(C)C(=CC[C@@H]4[C@@]5(C)C[C@@H](O)[C@H](O)[C@@](C)(CO)[C@@H]5CC[C@]43C)[C@H]12	-1.29% (inactive)	
CCN(c1cc(C#CCN2CCOCC2)cc(C(=O)NCc2c(C)cc(C)[nH]c2=O)c1C)C1CCC(N(C)CCOC)CC1 (stereo not drawn)	-11.2% (inactive)	
OCc1ccccc1O[C@@H]1O[C@H](CO)[C@@H](O)[C@H](O)[C@H]1O	2.31% (inactive)	
CCOc1cc2ncc(C#N)c(Nc3ccc(OCc4ccccn4)c(Cl)c3)c2cc1NC(=O)/C=C/CN(C)C		4.66 µM (active)
O=C(O)c1ccc(CCCc2ccc(OCCc3ccc(F)cc3)cc2)o1	-12.4% (inactive)	
CCOC(=O)c1ccnc(CNCC(=O)N(CC)CCN(C)C)c1	18.5% (inactive)	
COc1ncc(-c2ccc3c(Nc4cc(Oc5cc(F)cc(F)c5)cc(C(=O)O)c4)c(S(=O)(=O)NC4CC4)cnc3c2)c(OC)n1	-7.57% (inactive)	
CNC(=O)c1ccc(Nc2ncc(C(F)(F)F)c(NCc3nccnc3N(C)S(C)(=O)=O)n2)cc1		5.23 µM (active)
OC[C@H]1O[C@@H](Oc2cc(O)cc(/C=C/c3ccc(O)cc3)c2)[C@H](O)[C@@H](O)[C@@H]1O	2.34% (inactive)	
CCOC(=O)[C@H]1O[C@@H]1C(=O)N[C@@H](CC(C)C)C(=O)NCCC(C)C	12.8% (inactive)	
CC1=C(/C=C/C(C)=C/C=C/C(C)=C/C=C/C=C(C)/C=C/C=C(C)/C=C/C2=C(C)CCCC2(C)C)C(C)(C)CCC1	-1.87% (inactive)	
C[C@H](CCC(=O)O)[C@H]1CC[C@H]2[C@@H]3[C@H](O)C[C@@H]4C[C@H](O)CC[C@]4(C)[C@H]3CC[C@]12C	7.65% (inactive)	
CCC(C)C(N)C1=NC(C(=O)N[C@@H](CC(C)C)C(=O)N[C@H](CCC(=O)O)C(=O)N[C@H](C(=O)N[C@H]2CCCCNC(=O)[C@H](CC(N)=O)NC(=O)[C@@H](CC(=O)O)NC(=O)[C@H](Cc3cnc[nH]3)NC(=O)[C@@H](Cc3ccccc3)NC(=O)[C@H]([C@@H](C)CC)NC(=O)[C@@H](CCCN)NC2=O)[C@@H](C)CC)CS1 (stereo partly drawn) (X1-L[dE]IK[dOrn]I[dF]H[dD]N; lactam 4-C)	-0.235% [at 15.5 µM] (inactive)	
Cc1nn(C)c(COc2ccc(N3CCN(S(=O)(=O)N(C)C)CC3)cc2)c1-c1cccc2c(CCCOc3cccc4ccccc34)c(C(=O)O)n(CCN3CCOCC3)c12	-7.73% (inactive)	
O=C(C1CC1)N1CC[C@@H](Cc2n[nH]c(=O)n2-c2ccc(-c3ccc4occc4c3)cc2)C1	-14.4% (inactive)	
CCS(=O)(=O)N1CCC([C@@H](C)n2c(C)c(C(=O)NCc3c(OC)cc(C)[nH]c3=O)c3ccccc32)CC1	-9.93% (inactive)	
NC1CCC(N[C@@H]2C[C@H]2c2ccccc2)CC1 (stereo partly drawn)	14.9% (inactive)	
O=C(NC[C@H](O)CN1CCc2ccccc2C1)c1cc(NC2COC2)ncn1	-23.9% (inactive)	
Nc1ccn([C@@H]2C(F)=C(CO)[C@@H](O)[C@H]2O)c(=O)n1	-14.7% (inactive)	
CON(C)C(=O)N1N=C(c2cc(F)ccc2F)S[C@@]1(CCCN)c1ccccc1	-13.5% (inactive)	
CCNC(=O)CCC/C=C\C[C@@H]1[C@@H](/C=C/C(O)CCc2ccccc2)[C@@H](O)C[C@@H]1O (stereo partly drawn)	3.09% (inactive)	
N#Cc1ccnc(N2C(=O)CC[C@H]2C(=O)N(c2cncc(F)c2)[C@H](C(=O)NC2CC(F)(F)C2)c2ccccc2Cl)c1	14.7% (inactive)	
Cc1cc(C)cc(NC(=O)Cc2ccc(OC(C)(C)C(=O)O)cc2)c1	-12.9% (inactive)	
O=C(O)C[C@H](O)C[C@H](O)/C=C/c1c(C2CC2)nc2ccccc2c1-c1ccc(F)cc1	-13.2% (inactive)	
COc1ccc2cc(OCC3(C(=O)O)CN(C(=O)c4ccc(F)cc4)C3)ccc2c1	-24.2% (inactive)	
Cc1c(-c2ccnn2C)cc(C(=O)NCc2ccc(S(C)(=O)=O)cn2)c(=O)n1-c1cccc(C(F)(F)F)c1	-23.8% (inactive)	
OC[C@H]1O[C@@H](n2cnc3c2NC=NC[C@H]3O)C[C@@H]1O	-1.69% (inactive)	
CCCCC(=O)OCC(=O)[C@]1(O)Cc2c(O)c3c(c(O)c2[C@@H](O[C@H]2C[C@H](NC(=O)C(F)(F)F)[C@H](O)[C@H](C)O2)C1)C(=O)c1c(OC)cccc1C3=O		10.4 µM (active)
